Data: PubChem BioAssay AID1210 (NMMLSC, 2008)

Molecular target: Estrogen receptor beta (Homo sapiens) (UniProt Q92731)
Experiment: displacement of fluorescent estrogen from ERbeta – cell-based, Cos7 ERbeta-GFP, flow cytometry, primary screen (AID 1210);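 also: 0% = DMSO vehicle wells and 100% = complete loss of labeled estradiol signal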
Details: fluorescent estrogen binding, at 10 µM, hits give high values;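 active = blocks over 70% of labeled estradiol binding at 10 µM, or over a set limit at 100 nM; inactive = the rest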

Chain of Estrogen receptor beta (Homo sapiens) (Q92731 whole entry, looked up): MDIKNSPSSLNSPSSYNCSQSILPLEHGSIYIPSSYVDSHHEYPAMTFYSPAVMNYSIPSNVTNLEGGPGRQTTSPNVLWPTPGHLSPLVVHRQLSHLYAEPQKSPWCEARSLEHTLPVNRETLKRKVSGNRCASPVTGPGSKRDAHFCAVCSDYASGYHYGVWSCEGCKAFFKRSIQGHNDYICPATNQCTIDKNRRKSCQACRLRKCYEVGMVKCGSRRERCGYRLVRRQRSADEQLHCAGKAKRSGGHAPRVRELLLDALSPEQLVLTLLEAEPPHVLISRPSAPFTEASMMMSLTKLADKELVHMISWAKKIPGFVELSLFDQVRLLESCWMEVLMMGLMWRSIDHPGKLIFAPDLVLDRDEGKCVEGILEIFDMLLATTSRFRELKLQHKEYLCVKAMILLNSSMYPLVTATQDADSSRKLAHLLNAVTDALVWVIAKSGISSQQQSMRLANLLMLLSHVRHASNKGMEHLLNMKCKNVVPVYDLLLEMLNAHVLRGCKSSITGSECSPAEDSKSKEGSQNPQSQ

inhibition, inactive:
CCCOc1cc(OCCC)c2c3c(c(=O)oc2c1)CCCC3 20%
CCCCOc1cc(OCCCC)c2c3c(c(=O)oc2c1)CCCC3 27%
Cc1c(O)ccc2c3c(c(=O)oc12)CCCC3 28%
CCCSc1nc(C)c(-c2csc(C(C#N)=C3CCCC3)n2)cc1C#N 37%
COc1ccccc1C(=O)Nc1nc(-c2cccs2)c(NC(C)=O)s1 40%
CCOC(=O)c1c(N)sc2c1CC(C)(C)NC2(C)C 22%
CCOc1ccccc1-c1nc(-c2ccc(NC(=O)c3ccc(Br)o3)cc2)no1 37%
CCc1cc2c3c(c(=O)oc2cc1OCC(=O)O)CCCC3 20%
COc1cccc([C@@H]2Oc3ccc(OC)cc3C(=O)[C@H]2O)c1 32%
COc1cccc(-c2cc(C(=O)Nc3cc(C)nn3-c3ccccc3)no2)c1 23%
CC1CCC2(C)c3[nH]c4ccccc4c3CCN2C1=O (stereo not drawn) 7%
CCOc1ccc(NS(=O)(=O)c2ccc3c(c2)[C@H]2C=CC[C@H]2[C@@H](c2ccc(C(=O)O)cc2)N3)cc1 52%
COC(=O)c1cnn2c(C(F)(F)F)cc(-c3ccco3)nc12 27%
CCOC(=O)Cc1csc(NC(=O)Cc2cccs2)n1 25%
COc1cc([C@@H]2Nc3ccc(S(=O)(=O)Nc4ccccc4F)cc3[C@@H]3C=CC[C@@H]32)cc(OC)c1OC 11%
Cn1c(C(=O)Nc2ccc3c(c2)OCO3)cc2c(=O)n(C)c3ccccc3c21 42%
CC1CCCC(C)N1Cc1c(O)ccc2c3c(c(=O)oc12)CCC3 (stereo not drawn) 21%
Cc1noc(C)c1CSCC(=O)OCC(=O)Nc1sccc1C#N 5%
CC(=O)c1ccc2c(c1)C1C=CCC1C(c1ccncc1)N2 (stereo not drawn) 11%
CCCCc1cc(=O)oc2c(C)c(O)ccc12 7%
N#Cc1c2c(c(=O)n3c1[nH]c1ccccc13)CCCC2 13%
CCOc1cc2c(c([N+](=O)[O-])c1)NC(c1ccc(Cl)cc1)C1CC=CC21 (stereo not drawn) 16%
COc1ccc(C2(CNCC(N)=O)CCCC2)cc1OC 7%
COc1ccc(C(N)CCc2ccc(C)o2)cc1 (stereo not drawn) 38%
COc1ccc2[nH]c3c(c2c1)CCNC3=O 17%
Cc1ccc(-c2nnc(-c3ccc(NC(=O)c4ccco4)cc3)o2)cc1 54%
Cc1ccc2c(c1)[C@H]1OCC[C@H]1[C@@H](c1ccncc1)N2 24%
O=C(Nc1ccc(O)cc1)C1CC=CCC1 (stereo not drawn) 29%
Cc1ccc(-c2n[nH]c(=S)n2/N=C/C=C/c2ccccc2[N+](=O)[O-])cc1 53%
CCCCCCc1cc2c3c(c(=O)oc2cc1OCC(=O)OC)CCC3 20%
COc1nnc(-c2ccc(C(=O)N3C[C@@H]4C[C@H](C3)c3cccc(=O)n3C4)cc2)c2ccccc12 34%
COc1ccc2c(c1)c1c3n2CCNC3CCC1 (stereo not drawn) 18%
O=C(Cc1ccc(S(=O)(=O)N2CCOCC2)s1)Nc1nc2c(s1)CCCC2 18%
CCNC(=O)N1c2ccc(OCC)cc2C(C)=CC1(C)C 15%
CC1=CC(C)C2(CO)COC(c3ccccc3O)C1C2C (stereo not drawn) 66%
Cc1oc2ccc(OCC#N)cc2c1C(=O)OC(C)C 14%
COc1cc2c(c([N+](=O)[O-])c1)NC(c1ccc(Br)cc1)C1CC=CC21 (stereo not drawn) 8%
CC1(C)Cc2[nH]c3ccccc3c2C(C)(C)N1 16%
